# From the supplement of paper PMC6658780
# Where a name gives a salt, the structure may show the parent alone. ± gives the standard deviation of the averaged measurements.
# Tested on: Klebsiella pneumoniae NCTC-13439
# Assay: percent growth inhibition of drug alone vs DMSO control; higher = more growth inhibition
# Details: antibiotic (0.125x MIC): none (0.1% DMSO); 7 µM
row,Compound,percent growth inhibition of drug alone [%]
1,C[C@H](N)[C@H](O)c1cccc(O)c1 [Metaraminol bitartrate],-7.73 ± 11
2,N=C(NCCCCCCNC(=N)NC(=N)Nc1ccc(Cl)cc1)NC(=N)Nc1ccc(Cl)cc1 [Chlorhexidine],2.54 ± 9.5
3,Cc1nc2n(c(=O)c1CCN1CCC(c3noc4cc(F)ccc34)CC1)CCCC2 [Risperidone],-5.2 ± 14
4,C#C[C@]1(OC(C)=O)CC[C@H]2[C@@H]3CCC4=CC(=NO)CC[C@@H]4[C@H]3CC[C@@]21CC (mixture of isomers) [Norgestimate],-4.1 ± 1.3
5,Cc1c(F)c(N2CCNC(C)C2)cc2c1c(=O)c(C(=O)O)cn2C1CC1 (stereo not drawn) [Grepafloxacin],13 ± 6.5
6,COc1ccc(OC)c(C(O)CNC(=O)CN)c1 (stereo not drawn) [Midodrine hydrochloride],-12.1 ± 4.3
7,COc1c(N2C[C@@H]3CCCN[C@@H]3C2)c(F)cc2c(=O)c(C(=O)O)cn(C3CC3)c12 [Moxifloxacin],12.5 ± 0.24
8,CCN1CCN(c2cc3c(cc2F)c(=O)c(C(=O)O)cn3C2CC2)CC1 [Enrofloxacin],3.46 ± 4.9
9,NC(=O)N/N=C/c1ccc([N+](=O)[O-])o1 [Nitrofural],-7.28 ± 2
10,NC1CCN(c2nc3c(cc2F)c(=O)c(C(=O)O)cn3-c2ccc(F)cc2F)C1 (stereo not drawn) [Tosufloxacin hydrochloride],56.5 ± 19
11,NC1CCN(c2c(F)cc3c(=O)c(C(=O)O)cn(C4CC4)c3c2Cl)C1 (stereo not drawn) [Clinafloxacin],13.5 ± 8.8
12,O=C(OCC(O)CO)c1ccccc1Nc1ccnc2cc(Cl)ccc12 (stereo not drawn) [Glafenine hydrochloride],-9.8 ± 14
13,COc1c(N2CCNC(C)C2)c(F)cc2c(=O)c(C(=O)O)cn(C3CC3)c12 (stereo not drawn) [Gatifloxacin],12.5 ± 5.8
